Test results taken from PubChem BioAssay AID598 (SRMLSC, 2007).
Hit rate of the full screen: of about 85,000 compounds, about 5,100 (6%) were called active. Only a selection was taken, and actives are over-represented in it overall. Unmarked numbers belong to inactive results.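 How the source made its calls: active means viability at or below 40%; inactive means viability above 40%.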

Assay: H69AR cell viability reduction – human, 86K library, primary screen (AID 598);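 further: multidrug resistant small cell line overexpressing MRP-1 efflux transporter; 100% = mean luminescence of untreated control wells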
Conditions: H69AR lung tumor viability, ATP luminescence, 72 h; at 10 µM; hits give low values
In the case of Cc1cccc(-n2nc3c(c2NC(=O)c2ccc(Br)o2)CSC3)c1C, the viability was 59.7%. With CCCC(=O)Nc1ccc(C(=O)NCCCn2ccnc2)cc1 the viability was 15.8% (active). With COn1c(=O)c(=O)n(OC)c2ccccc21 the viability was 97.1%. With CCC(C)Sc1nc2c(c(=O)[nH]c(=O)n2C)n1CC(O)COc1cccc2ccccc12 (stereo not drawn) the viability was 30.7% (active). For CCC(=O)NC(Nc1cc(C)ccn1)(C(F)(F)F)C(F)(F)F, the viability was 99%. With Cc1c(NC(=O)c2coc(=O)c(Br)c2)c(=O)n(-c2ccccc2)n1C the viability was 2.66% (active). In the case of CCOc1ccc2c(c1)C(c1ccc(C)cc1)=NNC(c1ccc(C)cc1)=N2, the viability was 21% (active). Work on CN(C)c1nc(N)nc(CSc2ccccn2)n1 yielded a viability of 91%. C#CCNc1nc(C(C)C)nc2c1nnn2Cc1ccccc1F gave a viability of 104%. With O=C(CSc1nc2cccnc2n1Cc1ccccc1)N1CCc2ccccc21 the viability was 70.1%. For C=C(C)COc1ccc(-c2n[nH]c(C)c2-c2ccccc2OC)c(O)c1, the viability was 39.9% (active). Work on Cc1ccc(S(=O)(=O)Oc2ccc(/C=N/NC(=O)c3c(Cl)cnn3C)cc2)cc1 yielded a viability of 79.2%. Work on CCOc1ccccc1NC(=O)Nc1cc(OC)ccc1OC yielded a viability of 93.8%. With COCCOC(=O)C1=C(C)NC(=O)CC1c1cc2c(cc1Br)OCO2 (stereo not drawn) the viability was 97.1%. Fc1ccc(N2CCN(Cc3cnc(Oc4ccc(Br)cc4)s3)CC2)cc1 showed a viability of 90.4%. Cc1cc(C)c2c(n1)nn1c(N3CCOCC3)cc(C)nc21 showed a viability of 72.3%. COc1ccc2c(c1)CCc1c(C(=O)N3CCc4ccccc4C3)noc1-2 gave a viability of 94.9%. For O=C(c1cccc(N2CCCC2=O)c1)N1CCOCC1, the viability was 110%. COCc1[nH][nH]c(=O)c1C=Nc1ccc(F)cc1F gave a viability of 96.8%. CC1(C)CCc2nc(SCc3ccccc3)c(C#N)cc2C1 gave a viability of 81.4%. In the case of Cn1nc(-c2ccccc2)c(-c2nc(-c3ccc(Cl)cc3)no2)c1Cl, the viability was 34.3% (active). Cc1cccc(N2CCN(C(c3ccc(N(C)C)cc3)c3nnnn3C(C)(C)C)CC2)c1C (stereo not drawn) showed a viability of 83.3%. Work on CCSc1nc(-c2ccc(OC)cc2)cc(-c2ccc(OC)cc2)c1C#N yielded a viability of 88%. In the case of Oc1c(C(c2ccccn2)N2CCOCC2)ccc2cccnc12 (stereo not drawn), the viability was 79.3%. Oc1ccc(-c2csc(Nc3cccnc3)n2)cc1 gave a viability of 54.4%. COc1ccc(N2CCN(Cc3ccc(Br)s3)CC2)cc1 showed a viability of 65.6%. In the case of C=CCO/N=C(\C)c1c(O)c(C)c(-c2ccccc2)n(-c2ccccc2)c1=O, the viability was 96.7%. In the case of COc1ccc(CSc2nc(N3CCOCC3)c3c(c2C#N)CC(C)(C)OC3)cc1, the viability was 92.7%. In the case of O=C1Nc2c(Br)cc(Br)cc2C1(O)N1CCOCC1 (stereo not drawn), the viability was 31.2% (active). Work on Cn1c(=O)c2c(ncn2CC(=O)N2CCN(c3ccccc3)CC2)n(C)c1=O yielded a viability of 105%. CCCCCN1CC(O)=C(c2ccccc2)C1=N gave a viability of 88.7%. Work on COc1ccc(OC)c(C(=O)c2ccc(C(=O)O)cc2)c1 yielded a viability of 99.1%. Work on CCOC(=O)C(C)n1cnc2sc(C)c(C)c2c1=O (stereo not drawn) yielded a viability of 89.3%. Compound O=C(Nc1ccc(Cl)cn1)Nc1cccs1 has a viability of 98.4%. In the case of O=C(Oc1ccccc1C(=S)N1CCCCC1)c1cc([N+](=O)[O-])cc([N+](=O)[O-])c1, the viability was 94.3%. In the case of O=C(Nc1cccc(Cl)c1)Nc1nnc(-c2ccccc2)o1, the viability was 70.9%. C=CCc1ccc(OCCOc2cccc(/C=N/n3cnnc3)c2)c(OC)c1 showed a viability of 80.3%. CC/S(CC1CC1(Cl)Cl)=N\S(=O)(=O)c1ccc(C)cc1 (stereo not drawn) gave a viability of 76.7%. Compound O=C(Cn1c(=O)sc2ccccc21)Nc1nc2c(s1)CCCC2 has a viability of 63.2%. CCn1c(C)nc2cc(C(=O)NNS(=O)(=O)c3ccc(C)cc3C)ccc21 showed a viability of 95.5%. For COc1ccccc1-n1nnnc1S(=O)(=O)Cc1ccc(Cl)cc1, the viability was 1.36% (active). COc1c(C)cccc1C(=O)Nc1cc(Cl)ccc1N1CCOCC1 gave a viability of 82.7%. In the case of COc1ccc2oc(=O)c(C(=O)N3CCN(c4ccccc4F)CC3)cc2c1, the viability was 108%. COc1ccc(C(C#N)Nc2ccccc2C)cc1 (stereo not drawn) showed a viability of 88.9%. Compound CN(Cc1ccccc1)C(=O)CCNC(=O)Cn1cnc2ccccc2c1=O has a viability of 93.7%. With CCOC(=O)c1c(C)nc2c(c1C)c(=O)oc1ccccc12 the viability was 98.3%. CC(=O)Nc1ccc(OCC(O)CN2CCN(c3ccccc3Cl)CC2)cc1 (stereo not drawn) showed a viability of 100%. In the case of COc1ccc(-n2nnnc2SCC(=O)c2ccc(OC)c(OC)c2)cc1, the viability was 92%. Cc1cc(SCC(=O)c2ccccc2)nc(SCC(=O)c2ccccc2)n1 showed a viability of 72.1%. With C=CCN(C(=O)Cn1ncc2c1-c1cc(C)ccc1OC2)c1ccccc1 the viability was 84.9%. Cc1cc2nc(C)n(CCCNC(=O)Nc3ccccc3)c2cc1C gave a viability of 91.7%. With COc1ccc(S(=O)(=O)NCc2ccc(C(=O)N(C)Cc3ccco3)cc2)cc1 the viability was 76.5%. Compound CN(C)S(=O)(=O)c1ccc(N2CCCC2)c(C(=O)NCc2ccccc2)c1 has a viability of 83.6%. With CN(C)c1ccc(CNC2C3CC4CC(C3)CC2C4)cc1 (stereo not drawn) the viability was 99.4%. O=C(Nc1ccccc1C(=O)NCCCn1ccnc1)c1ccc(Cl)cc1Cl showed a viability of 75.6%. In the case of CC(=O)CCS(=O)(=O)c1ccc(C)c(C)c1, the viability was 1.25% (active). Work on C#CCN(N(C)c1ncc(C(F)(F)F)cc1Cl)S(=O)(=O)c1ccc2ccccc2c1 yielded a viability of 84%. C=C(C)CSc1nc(N)c2c3c(sc2n1)CCC3 gave a viability of 92.1%. For CCC(c1nnnn1Cc1ccco1)N(CCc1ccccc1)Cc1cc2ccc(OC)cc2[nH]c1=O (stereo not drawn), the viability was 23.2% (active). For Nc1c(C(=O)NCc2ccccc2)nnn1Cc1cccc(Cl)c1, the viability was 26.7% (active). In the case of CC1Cc2ccccc2N1C(=O)c1cc2sccc2n1Cc1ccccc1 (stereo not drawn), the viability was 90.3%. COc1ccc(C(=O)Nc2nc(-c3ccc(S(=O)(=O)N4CCOCC4)cc3)cs2)cc1 gave a viability of 58%. CCC1CCCCN1CCCNC(=O)C1CCC(Cn2c(=O)[nH]c3ccccc3c2=O)CC1 (stereo not drawn) showed a viability of 77.4%. With c1ccc(-c2nc(NCc3ccco3)c3ccccc3n2)cc1 the viability was 87.9%. With Cc1oc(-c2ccccc2Cl)[n+]([O-])c1C the viability was 85.9%. With COC(=O)C1=C(C(=O)c2ccc(C)cc2)C(c2ccccc2)n2nnnc2N1 (stereo not drawn) the viability was 93.9%. For COc1ccc(-n2c(C)nc3c(cnn3-c3ccccc3)c2=O)cc1, the viability was 19.6% (active). O=C(CCn1c(SCC(=O)c2ccccc2)nc2ccccc2c1=O)NCc1ccc(F)cc1 showed a viability of 97.6%.
